Records with an inconclusive call do not appear. Where a call stands in place of a potency, no number is given. Calls of active or inactive are those of the source. Calls follow the shape of the dose curve; as a rule, active = well fitted inhibition curve with a large enough effect in the signal ratio in the repeat runs, with a control signal flat; inconclusive = weak or mixed curves, or effect the other way; inactive = flat fitted curve, though single readings scatter; the % refers to the signal ratio.

Sequence of D(2) dopamine receptor (Homo sapiens) (P14416 whole entry, looked up): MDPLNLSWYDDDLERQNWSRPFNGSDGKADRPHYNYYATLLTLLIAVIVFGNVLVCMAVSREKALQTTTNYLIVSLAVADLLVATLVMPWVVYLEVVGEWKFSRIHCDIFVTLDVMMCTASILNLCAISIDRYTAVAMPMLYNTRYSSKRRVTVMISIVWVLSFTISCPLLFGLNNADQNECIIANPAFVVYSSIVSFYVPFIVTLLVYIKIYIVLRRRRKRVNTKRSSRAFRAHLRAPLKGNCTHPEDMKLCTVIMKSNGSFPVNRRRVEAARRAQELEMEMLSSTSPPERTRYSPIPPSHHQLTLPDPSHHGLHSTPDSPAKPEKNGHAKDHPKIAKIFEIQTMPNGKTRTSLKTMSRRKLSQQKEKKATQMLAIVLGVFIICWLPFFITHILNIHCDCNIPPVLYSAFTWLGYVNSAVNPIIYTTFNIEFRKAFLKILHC

The assay concerns the target D(2) dopamine receptor (Homo sapiens) (UniProt P14416). The assay is described as follows: Dopamine D2 receptor (DRD2) small molecule antagonists, cell-based qHTS assay (AID 1963595). The settings on record: HEK293-DRD2 cAMP HTRF antagonist mode; series mostly up to 92.4 µM. An excerpt:
National Center for Advancing Translational Sciences [NCATS]
Division of Preclinical Innovation [DPI]
U.S. Environmental Protection Agency [EPA]
National Institutes of Environmental Health Sciences [NIEHS]
National Toxicology Program [NTP]
U.S. Food and Drug Administration [FDA]
DRD2 is the D2 subtype of the dopamine receptor, which is coupled to Gi subtype of G protein-coupled receptor. This G protein-coupled receptor inhibits adenylyl cyclase activity. The DRD2-HEK293 cell line stably expressing D2 dopamine receptor can be used for screening agonists and antagonists of interactions between D2 and its ligands. The Hek293-DRD2 cAMP assay is based on HTRF technology. It measures changes of cAMP accumulation in response to Gi coupled GPCR activation or inhibition.
Tox21 Assay Protocol Summary:
DRD2-Hek293 cells were dispensed at 600 cells/3uL/well in 1536-well white plates using a Multidrop Dispenser. After the assay plates were incubated at a 37 C/5% CO2 incubator for 24 h, 1 uL of Ro20-1724 at final concentration of 0.1 mM was transferred to the assay plate by a Flying Reagent Dispenser. Following Ro20-1724 addition, 23 nL of compound dissolved in DMSO, positive controls or DMSO only was added to the assay plates via Wako pintool station. The assay plates were incubated at room temperature for 10 min. Next, 1 uL of mixture of NKH477 (final concentration at 200 nM) and quinpirole (final concentration at 12 nM) was added into the plates. After the assay plates were incubated at room temperature for an additional 30 min, 2.5 ul/well of cAMP-d2 and 2.5 ul/well of anti-cAMP-cryptate were added respectively into the assay plates using a Flying Reagent Dispenser. The plates were incubated at room temperature for 1 h. The fluorescence intensity in the plates was measured at 340 nm excitation and 665 & 620 nm emission by an Envision plate reader.
On the technique in general: Quantitative high-throughput screening tests each substance at several concentrations.
In the case of `O=C(O)c1ccc([N+](=O)[O-])cc1`, the Potency entry was “inactive”.

With `CC(C)(C)C(=O)OCOC(=O)C1N2C(=O)CC2S(=O)(=O)C1(C)C` (stereo not given), the Potency entry was “inactive”.

Regarding `COC(=O)/C=C(/C)N`, the Potency entry is “inactive”.

As to `CC(C)(O)Cc1ccccc1`, the Potency entry is “inactive”.

For the compound `C(=C\c1ccccc1)/c1ccccc1`, the Potency entry is “inactive”.

Take `CCCCOCCOCCOC(=O)CCCCC(=O)OCCOCCOCCCC`: the Potency result was “inactive”.

Consider `C[C@H]1C[C@@H](O)CC(C)(C)C1`, for which the Potency entry is “inactive”.

Turning to `Cc1nc(-c2ccc3c(c2)CCN(CCC2CCC(NC(=O)/C=C/c4ccc(F)cc4)CC2)CC3)no1` (stereo not given), the Potency result was “inactive”.

With `O=C1NC(c2ccccc2)(c2ccccc2)C(=O)N1COP(=O)(O)O`, the Potency result was “inactive”.

`Clc1cc(Cl)c(Cl)c(Cl)c1Cl`: the Potency entry was “inactive”.

Take `C=CC(=O)NCOCCCC`: the Potency result is “inactive”.

With `CC(C)OCCO`, the Potency result was “inactive”.

With `CC1C(C)(C)C2=C(C(=O)CCC2)C1(C)C` (stereo not given), the Potency entry was “inactive”.

Turning to `CC(=O)N[C@@H](Cc1ccc(O)cc1)C(=O)O`, the Potency entry is “inactive”.

As for `O=C1C(O)=C(O)C(=O)C(O)=C1O`, the Potency result was “inactive”.

Turning to `CC[C@]12CCCN3CCc4c(n(c5ccccc45)[C@@](O)(C(=O)OC)C1)[C@@H]32`, the Potency entry is “inactive”.

With `Cc1ccc(C(=O)C(=O)O)cc1C`, the Potency result is “inactive”.

For the compound `O=C(O)c1cccc(C(F)(F)F)c1`, the Potency result was “inactive”.

In the case of `CC(C)(C)NC[C@H](O)COc1nsnc1N1CCOCC1`, the Potency result was “inactive”.

Regarding `CC1(C)Oc2ccc(C#N)cc2[C@@H](N2CCCC2=O)[C@@H]1O`, the Potency entry was “inactive”.

On to `COc1cc(C(=S)N2CCOCC2)cc(OC)c1OC`, for which the Potency result was “inactive”.

Take `CCC(=O)OC`: the Potency result was “inactive”.

Regarding `COc1ccccc1NC(=O)CC(C)=O`, the Potency entry was “inactive”.

Regarding `NC(=O)NNC(N)=O`, the Potency result was “inactive”.

On to `C=CC(C)(CCC=C(C)C)OC(=O)CC` (stereo not given), for which the Potency result was “inactive”.

Regarding `COc1cccc(OC)c1C(=O)N[C@@H]1C(=O)N2[C@@H]1SC(C)(C)[C@@H]2C(=O)O`, the Potency entry was “inactive”.

As to `C[C@]12CC[C@@H]3c4ccc(O)cc4CC[C@H]3[C@@H]1CCC2=O`, the Potency result was “inactive”.

For `BrC1CCC(Br)C(Br)CCC(Br)C(Br)CCC1Br` (stereo not given), the Potency result was “inactive”.

Take `Cc1cn([C@H]2C[C@H](F)[C@@H](CO)O2)c(=O)[nH]c1=O`: the Potency result was “inactive”.

On to `CC12CC3CC(C)(C1)CC(N)(C3)C2`, for which the Potency result was “inactive”.

On to `CC1CNCC(C)O1` (stereo not given), for which the Potency result is “inactive”.

As to `CC1(C)CO[C@@H](CC(=O)O)CN1`, the Potency result is “inactive”.

On to `CC/C=C/CCO`, for which the Potency entry was “inactive”.

As for `CC(C)C(=O)C(C)C`, the Potency result was “inactive”.

Turning to `O=C(Nc1ccc([N+](=O)[O-])cc1Cl)c1cc(Cl)ccc1O`, the Potency result was “inactive”.

For `CC(C)CCCC(C)CCO` (stereo not given), the Potency entry was “inactive”.

As to `O=[N+]([O-])c1ccc(/C=C/c2ccc([N+](=O)[O-])cc2S(=O)(=O)O)c(S(=O)(=O)O)c1`, the Potency result is “inactive”.

Turning to `CCc1c(Br)c(Br)c(Br)c(Br)c1Br`, the Potency result is “inactive”.

In the case of `CC(C)S`, the Potency result was “inactive”.

As for `c1ccc2nccnc2c1`, the Potency result is “inactive”.

(Values after PubChem BioAssay (Tox21).)
